# Values joined by “and” are separate entries in the source; they are usually repeats but may differ in a detail not shown here. Equal values may be shown once. Inconclusive results are not listed. Active and inactive are the calls of the source.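 The calls were made as follows, unless noted: active = normalized viability below 100% at a tested concentration; inactive = the rest.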
# What was measured:
# [1] = viability loss in pontine glioma line – cell-based, SU-DIPG-XIII, MIPE4.0, CellTiter-Glo, qHTS, dose response (AID 1347061; cut-off not given, nearly all actives have AC50 up to about 37 µM;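 also: cells exposed to compound for 48 hours before readout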); conditions: CellTiter-Glo ATP luminescence
# [2] = viability loss in pontine glioma line – cell-based, JHH-DIPG-1, MIPE4.0, CellTiter-Glo, qHTS, dose response (AID 1347062; cut-off not given, nearly all actives have AC50 up to about 27 µM;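 as to AC50: cells exposed to compound for two days before readout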); conditions: JHH-DIPG-1 viability, CellTiter-Glo ATP luminescence
# [3] = growth inhibition of DIPG cells – cell-based, MIPE4.0 library, CellTiter-Glo luminescence, qHTS (AID 1347066; cut-off not given, nearly all actives have AC50 up to about 30 µM;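 also: cells exposed to compound for 48 hours before readout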); conditions: SU-DIPG-VI viability, CellTiter-Glo ATP luminescence
# [4] = viability loss in pontine glioma line – cell-based, SU-DIPG-XXV, MIPE5.0, CellTiter-Glo, qHTS, dose response (AID 1347065; cut-off not given, nearly all actives have AC50 up to about 26 µM;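 also: cells exposed to compound for 48 hours before ATP readout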); conditions: CellTiter-Glo ATP luminescence
# [5] = JHH-DIPG-1 glioma cell viability, MIPE5.0 library, CellTiter-Glo luminescence, qHTS (AID 1347067; cut-off not given, nearly all actives have AC50 up to about 26 µM;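 also: cells exposed to compound for 48 hours before readout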); conditions: JHH-DIPG-1 glioma viability, CellTiter-Glo ATP luminescence
# [6] = viability loss with induced miR-34 in A549 – imaging, A549 dox-inducible miR-34, nuclei and caspase counts, primary screen (AID 1347080;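 active = compounds whose cell count with miR-34 switched on is under 0.7 times the count with it off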); conditions: A549 miR-34 inducible, Hoechst nuclei count, 48 h
# [7] = compounds altering HSF1 focus formation in cells – imaging, Selleck Cancer Library (AID 1347162; in the data active = plate-normalised HSF1 focus index below about 0.46); conditions: human cells, HSF1 nuclear foci imaging, at 10 µM; SSMD: measured here: HSF1 foci SSMD mean; cell count: measured here: cell number; plate-normalised HSF1 focus index: stronger effect = lower value
# [8] = MELAS cybrid and Rieske KO viability enhancers – cell-based, MELAS cybrids, Rieske KO mouse fibroblasts, CellTiter-Glo, primary screen (AID 1508586;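 active = mean z-score across replicates of 1.96 or higher in either the MELAS or the Rieske mutant cell line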;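 also: z relative to plate mean and SD of compound and empty wells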); conditions: low glucose
# [9] = drug combination growth inhibition, ovarian cancer – cell-based, oncology-focused library, rucaparib conditional, profiling panel (AID 1508598); conditions: patient-derived ovarian cancer cells, CellTiter-Glo viability, 144 h, stronger effect = lower value
# [10] = growth inhibition of DIPG cells – cell-based, MIPE5.0 library, qHTS (AID 1347068; cut-off not given, nearly all actives have IC50 up to about 30 µM;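 as to IC50: cells exposed to compound for 48 hours before viability readout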); conditions: SU-DIPG-XXV viability
# [11] = stronger effect = lower value, cell number ratio, induced over uninduced
# [12] = measured here: relative caspase fold change +Dox/-Dox
# [13] = measured here: total cells with miR-34 induction, stronger effect = lower value
# [14] = measured here: total cells without miR-34 induction
# [15] = MELAS cybrid survival, CellTiter-Glo 48 h, stronger effect = higher value
# [16] = Rieske KO mouse fibroblast survival, CellTiter-Glo 72 h
smiles,measurement,setting,value
CN(C)/[N+]([O-])=N/Oc1cc(ON[N+](=O)N2CCN(C(=O)c3cc(Cc4n[nH]c(=O)c5ccccc45)ccc3F)CC2)c([N+](=O)[O-])cc1[N+](=O)[O-],AC50,[1],20.9 µM (active)
same,AC50,[2],13.2 µM (active)
same,outcome,[3],inactive
Cc1csc(-c2nnc(Nc3ccc(Oc4ncccc4-c4ccnc(N)n4)cc3)c3ccccc23)c1,outcome,[1],inactive
same,outcome,[2],inactive
same,AC50,[4],0.00417 µM (active)
same,outcome,[3],inactive
same,outcome,[5],inactive
same,fold change,[6]; [11],1.11 (inactive)
same,fold change,[6]; [12],0.556
same,cell count,[6]; [13],3250
same,cell count,[6]; [14],2920
same,SSMD,[7],8.74
same,cell count,[7],7110
same,plate-normalised HSF1 focus index,[7],1.31 (inactive)
same,z-score,[8]; [15],-0.373 (inactive)
same,z-score,[8]; [16],1.23
same,viability,"[9]; at 0.000305 µM, OCI-C5x cells, with rucaparib 10 µM, 100% = cells with rucaparib alone",113% (inactive)
same,viability,"[9]; at 0.000305 µM, OCI-C5x cells, without rucaparib",116% (inactive)
same,viability,"[9]; at 0.000305 µM, OCI-P5x cells, with rucaparib 20 µM, 100% = cells with rucaparib alone",111% (inactive)
same,viability,"[9]; at 0.000305 µM, OCI-P5x cells, without rucaparib",94.9% (active)
same,viability,"[9]; at 0.00122 µM, OCI-C5x cells, with rucaparib 10 µM, 100% = cells with rucaparib alone",109% (inactive)
same,viability,"[9]; at 0.00122 µM, OCI-C5x cells, without rucaparib",107% (inactive)
same,viability,"[9]; at 0.00122 µM, OCI-P5x cells, with rucaparib 20 µM, 100% = cells with rucaparib alone",108% (inactive)
same,viability,"[9]; at 0.00122 µM, OCI-P5x cells, without rucaparib",98.2% (active)
same,viability,"[9]; at 0.00488 µM, OCI-C5x cells, with rucaparib 10 µM, 100% = cells with rucaparib alone",103% (inactive)
same,viability,"[9]; at 0.00488 µM, OCI-C5x cells, without rucaparib",92.7% (active)
same,viability,"[9]; at 0.00488 µM, OCI-P5x cells, with rucaparib 20 µM, 100% = cells with rucaparib alone",113% (inactive)
same,viability,"[9]; at 0.00488 µM, OCI-P5x cells, without rucaparib",93.3% (active)
same,viability,"[9]; at 0.0195 µM, OCI-C5x cells, with rucaparib 10 µM, 100% = cells with rucaparib alone",78.2% (active)
same,viability,"[9]; at 0.0195 µM, OCI-C5x cells, without rucaparib",88.5% (active)
same,viability,"[9]; at 0.0195 µM, OCI-P5x cells, with rucaparib 20 µM, 100% = cells with rucaparib alone",93% (active)
same,viability,"[9]; at 0.0195 µM, OCI-P5x cells, without rucaparib",70.3% (active)
same,viability,"[9]; at 0.0781 µM, OCI-C5x cells, with rucaparib 10 µM, 100% = cells with rucaparib alone",82.2% (active)
same,viability,"[9]; at 0.0781 µM, OCI-C5x cells, without rucaparib",99.2% (active)
same,viability,"[9]; at 0.0781 µM, OCI-P5x cells, with rucaparib 20 µM, 100% = cells with rucaparib alone",92.9% (active)
same,viability,"[9]; at 0.0781 µM, OCI-P5x cells, without rucaparib",66.6% (active)
same,viability,"[9]; at 0.313 µM, OCI-C5x cells, with rucaparib 10 µM, 100% = cells with rucaparib alone",79.9% (active)
same,viability,"[9]; at 0.313 µM, OCI-C5x cells, without rucaparib",105% (inactive)
same,viability,"[9]; at 0.313 µM, OCI-P5x cells, with rucaparib 20 µM, 100% = cells with rucaparib alone",94.9% (active)
same,viability,"[9]; at 0.313 µM, OCI-P5x cells, without rucaparib",67.8% (active)
same,viability,"[9]; at 1.25 µM, OCI-C5x cells, with rucaparib 10 µM, 100% = cells with rucaparib alone",102% (inactive)
same,viability,"[9]; at 1.25 µM, OCI-C5x cells, without rucaparib",95.4% (active)
same,viability,"[9]; at 1.25 µM, OCI-P5x cells, with rucaparib 20 µM, 100% = cells with rucaparib alone",91% (active)
same,viability,"[9]; at 1.25 µM, OCI-P5x cells, without rucaparib",64.7% (active)
same,viability,"[9]; at 5 µM, OCI-C5x cells, with rucaparib 10 µM, 100% = cells with rucaparib alone",119% (inactive)
same,viability,"[9]; at 5 µM, OCI-C5x cells, without rucaparib",133% (inactive)
same,viability,"[9]; at 5 µM, OCI-P5x cells, with rucaparib 20 µM, 100% = cells with rucaparib alone",58.5% (active)
same,viability,"[9]; at 5 µM, OCI-P5x cells, without rucaparib",54.4% (active)
O=C(NCc1ccccc1)[C@H](Cc1ccccc1)NC(=O)[C@H]1O[C@@H]1C(=O)NCCc1ccc(O)cc1,outcome,[1],inactive
same,outcome,[2],inactive
same,outcome,[4],inactive
same,outcome,[3],inactive
same,IC50,[10],18.6 µM (active)
c1ccc2c(Oc3nc(Nc4ccc(N5CCOCC5)cc4)c4ncn(C5CCCCC5)c4n3)cccc2c1,outcome,[1],inactive
same,outcome,[2],inactive
same,outcome,[3],inactive
same,AC50,[5],13.2 µM (active)
same,outcome,[10],inactive
same,fold change,[6]; [11],0.897 (inactive) and 0.992 (inactive)
same,fold change,[6]; [12],0.721 and 0.438
same,cell count,[6]; [13],5540 and 6870
same,cell count,[6]; [14],6180 and 6930
same,z-score,[8]; [15],-0.486 (inactive)
same,z-score,[8]; [16],0.0671
COCCNCCCn1c(C(=O)CF)c(-c2ccc(C)cc2)c2c(N)ncnc21,outcome,[1],inactive
same,outcome,[2],inactive
same,outcome,[5],inactive
same,outcome,[10],inactive
O=C(N[C@@H](c1ccccc1)[C@@H]1CCCCN1)c1cccc(C(F)(F)F)c1Cl,outcome,[1],inactive
same,outcome,[2],inactive
same,AC50,[4],20.9 µM (active)
same,outcome,[3],inactive
same,outcome,[10],inactive

# — PubChem BioAssay
